Assay results taken from PubChem BioAssay (Tox21).
“And” between values parts separate entries of the source, which are not always exact repeats. Identical values can stand only once. Records with an inconclusive call do not appear. Some structures have more than one record in an assay (separate samples or runs), and their calls can disagree. The source made the active and inactive calls. Calls come from the whole dose curve; as a rule, active = well fitted curve in the direction sought with a large enough effect in the repeat runs; inconclusive = weak or mixed curves; inactive = no such curve, though single readings can be large; an effect the other way counts as inactive or inconclusive.

Experiments:
[1] = qHTS RealTime-Glo MT Cell Viability Assay in HEK293 cells - 40 hour (AID 1224874); conditions: RealTime-Glo luminescence; max response: stronger effect = lower value; note: nearly all actives have a fitted effect of over 50% in size
In short: (§1)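 Luminescence, which tracks viable cell number through reduction of the prosubstrate to a NanoLuc substrate, was read over continuous 37 C culture. Cells (600/well) were premixed with reagent and rested 5 h before 23 nL of compound in DMSO was pinned.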

[2] = A CellTox Green Cytotoxicity Assay to monitor cytotoxicity in HEK293 cells - 24 hour (AID 1224875); note: nearly all actives have a fitted effect of over 45% in size
In short: (§2)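 Fluorescence from a DNA-binding dye excluded by viable cells was measured repeatedly in the same HEK293 wells (600 cells/well) during continuous compound exposure at 37 C. Each assay gives one read point: 0, 8, 16, 24, 32 or 40 h.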

[3] = A CellTox Green Cytotoxicity Assay to monitor cytotoxicity in HepG2 cells - 16 hour (AID 1224876); note: nearly all actives have a fitted effect of over 45% in size
In short: (§3)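 Real-time cytotoxicity: fluorescence of a cell-impermeant cyanine dye binding DNA of dead HepG2 cells, measured repeatedly (0–40 h) during compound exposure at 37 C. Cells seeded 600/well with reagent, dosed after 5 h.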

[4] = qHTS RealTime-Glo MT Cell Viability Assay in HepG2 cells - 32 hour (AID 1224877); note: nearly all actives have a fitted effect of over 55% in size
In short: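 Cell number in HepG2 cultures estimated from NanoLuc luminescence generated by metabolic reduction of a prosubstrate by living cells. The homogeneous, nonlytic format allowed repeated reads at 0, 8, 16, 24, 32 and 40 h of compound exposure.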

[5] = A CellTox Green Cytotoxicity Assay to monitor cytotoxicity in HepG2 cells - 24 hour (AID 1224878); note: nearly all actives have a fitted effect of over 45% in size
In short: as §3

[6] = qHTS RealTime-Glo MT Cell Viability Assay in HEK293 cells - 0 hour (AID 1224880); note: nearly all actives have a fitted effect of over 45% in size
In short: as §1

[7] = A CellTox Green Cytotoxicity Assay to monitor cytotoxicity in HEK293 cells - 32 hour (AID 1224881); note: nearly all actives have a fitted effect of over 40% in size
In short: as §2

[8] = A CellTox Green Cytotoxicity Assay to monitor cytotoxicity in HepG2 cells - 0 hour (AID 1224882); note: nearly all actives have a fitted effect of over 35% in size
In short: as §3

[9] = A CellTox Green Cytotoxicity Assay to monitor cytotoxicity in HepG2 cells - 32 hour (AID 1224883); note: nearly all actives have a fitted effect of over 50% in size
In short: as §3

[10] = A CellTox Green Cytotoxicity Assay to monitor cytotoxicity in HepG2 cells - 40 hour (AID 1224879); note: nearly all actives have a fitted effect of over 40% in size
In short: as §3
% is set by controls: 0 for no effect and ±100 for the full control effect; potency is the fitted concentration of half-maximal effect.

C/C=C/C(=O)C1=C(C)CCCC1(C)C
inactive: max response [1] 16.6% | Potency [2] | Potency [3] | Potency [4] | Potency [5] | Potency [6] | Potency [7] | Potency [8] | Potency [9]

CC1=C(/C=C/C(C)=C/C=C/C(C)=C/C(=O)Nc2ccc(O)cc2)C(C)(C)CCC1
active: Potency [1] 893 nM and 425 nM | Potency [10] 50.2 µM and 23.9 µM | Potency [9] 50.2 µM and 26.8 µM
inactive: Potency [2] | Potency [3] | Potency [6] | Potency [7] | Potency [8]
inactive and 26.8 µM (active): Potency [4]

C=C(C)C(=O)OCCC[Si](Cl)(Cl)Cl
inactive: max response [1] -5.22% | Potency [2] | Potency [3] | Potency [4] | Potency [5] | Potency [6] | Potency [7] | Potency [8] | Potency [9]

CN(C)c1ccc(N=NS(=O)(=O)O)cc1
inactive: max response [1] -17.2% | Potency [2] | Potency [3] | Potency [4] | Potency [6] | Potency [7] | Potency [9]

CCOC(=O)N1CCC(=C2c3ccc(Cl)cc3CCc3cccnc32)CC1
inactive: Potency [2] | Potency [3] | Potency [4] | Potency [6] | Potency [7] | Potency [8]
active: Potency [1] 19.5 µM and 16.9 µM | Potency [10] 54.9 µM

CCN(CC)c1cccc(C)c1
inactive: max response [1] -4.54% | Potency [2] | Potency [3] | Potency [4] | Potency [5] | Potency [6] | Potency [7] | Potency [8] | Potency [9]

Cn1cnc2ncnc(N)c21
inactive: max response [1] 11.2% | Potency [2] | Potency [3] | Potency [4] | Potency [10] | Potency [6] | Potency [8] | Potency [9]

O=C1OC(=O)c2cccc3cccc1c23
inactive: max response [1] -9.96% | Potency [2] | Potency [3] | Potency [4] | Potency [5] | Potency [6] | Potency [7] | Potency [9]

CN1CN(C)CN(C)C1
inactive: max response [1] -12.7% | Potency [2] | Potency [3] | Potency [4] | Potency [10] | Potency [6] | Potency [7] | Potency [8] | Potency [9]

c1ccc(Nc2cccc3ccccc23)cc1
inactive: max response [1] -7.99% | Potency [2] | Potency [3] | Potency [4] | Potency [6] | Potency [7] | Potency [8]

Cc1cc2c(C(C)C)c(O)c(O)c(C=O)c2c(O)c1-c1c(C)cc2c(C(C)C)c(O)c(O)c(C=O)c2c1O
inactive: Potency [3] | Potency [6] | Potency [8]
active: Potency [1] 8.49 µM | Potency [2] 19 µM | Potency [4] 21.3 µM | Potency [10] 26.8 µM | Potency [7] 21.3 µM

CC(COC(=O)c1ccccc1)OC(=O)c1ccccc1 (centres undefined)
inactive: max response [1] -5.23% | Potency [2] | Potency [3] | Potency [4] | Potency [5] | Potency [6] | Potency [8] | Potency [9]

CCCCOc1ccc(C(=O)CCN2CCCCC2)cc1
inactive: Potency [6] | Potency [8]
active: Potency [1] 13.4 µM | Potency [2] 16.9 µM | Potency [3] 19 µM | Potency [4] 10.7 µM | Potency [5] 19 µM | Potency [7] 19 µM | Potency [9] 12 µM

Cc1ccc(CCn2c3c(c4cc(Cl)ccc42)CN(C)CC3)cn1
inactive: Potency [2] | Potency [3] | Potency [4] | Potency [7] | Potency [8]
active: Potency [1] 21.3 µM | Potency [6] 16.9 µM

CC1(C)C(=O)N(Br)C(=O)N1Br
inactive: max response [1] -1.21% | Potency [2] | Potency [3] | Potency [4] | Potency [5] | Potency [6] | Potency [7] | Potency [8] | Potency [9]

O=Cc1ccc(F)cc1
inactive: max response [1] 3.4% | Potency [2] | Potency [3] | Potency [4] | Potency [10] | Potency [6] | Potency [7] | Potency [8] | Potency [9]

c1cc[nH]c1
inactive: max response [1] 10.9% | Potency [2] | Potency [3] | Potency [4] | Potency [5] | Potency [6] | Potency [8] | Potency [9]

[O]=[Zr]
inactive: max response [1] 1.9% | Potency [2] | Potency [3] | Potency [4] | Potency [5] | Potency [6] | Potency [8] | Potency [9]

CCOCOCC
inactive: max response [1] 5.75% | Potency [2] | Potency [3] | Potency [4] | Potency [5] | Potency [6] | Potency [7] | Potency [8] | Potency [9]

c1cc2c3c(c1)ccc1cccc(c13)C2
inactive: max response [1] -20.7% | Potency [3] | Potency [4] | Potency [10] | Potency [6] | Potency [8] | Potency [9]
active: Potency [2] 56.1 µM | Potency [7] 50 µM

CCN=C1C=CC(=C(c2ccc(N(CC)CC)cc2)c2ccc(N(CC)CC)cc2)c2ccccc21
active: Potency [1] 5.46 µM | Potency [2] 19.4 µM | Potency [3] 19.4 µM | Potency [4] 19.4 µM | Potency [10] 19.4 µM | Potency [7] 13.7 µM | Potency [9] 19.4 µM

CC(C)(C)c1cc(CCC(=O)NCCCCCCNC(=O)CCc2cc(C(C)(C)C)c(O)c(C(C)(C)C)c2)cc(C(C)(C)C)c1O
inactive: max response [1] -24.8% | Potency [2] | Potency [3] | Potency [5] | Potency [6] | Potency [9]

NCCCCCCNCCCCCCN
inactive: max response [1] -6.12% | Potency [2] | Potency [3] | Potency [5] | Potency [10] | Potency [6] | Potency [7] | Potency [8] | Potency [9]

CCCCN(C)C
inactive: max response [1] 1.09% | Potency [2] | Potency [3] | Potency [5] | Potency [10] | Potency [6] | Potency [8] | Potency [9]

O=C1c2c(O)ccc(O)c2C(=O)c2c(NCCNCCO)ccc(NCCNCCO)c21
active: Potency [1] 0.019 µM
inactive: Potency [2] | Potency [3] | Potency [5] | Potency [6] | Potency [7] | Potency [8] | Potency [9]

C/C=C/CO
inactive: max response [1] 8.59% | Potency [2] | Potency [3] | Potency [5] | Potency [10] | Potency [6] | Potency [7] | Potency [8] | Potency [9]

O=C(Nc1ccc(Cl)cc1)Nc1ccc(Cl)c(C(F)(F)F)c1
active: Potency [1] 5.35 µM | Potency [9] 19 µM
inactive: Potency [2] | Potency [3] | Potency [6] | Potency [8]

C[n+]1c2cc(N)ccc2cc2ccc(N)cc21 (tested in a mixture with another compound)
inactive: Potency [6]
active: Potency [1] 4.77 µM | Potency [2] 23.9 µM | Potency [3] 23.9 µM | Potency [5] 21.3 µM | Potency [7] 23.9 µM | Potency [8] 23.9 µM | Potency [9] 21.3 µM

COc1ccccc1OCCNCC(O)COc1cccc2[nH]c3ccccc3c12 (centres undefined)
active: Potency [1] 10.7 µM | Potency [3] 23.9 µM | Potency [5] 26.8 µM | Potency [10] 23.9 µM | Potency [9] 23.9 µM
inactive: Potency [2] | Potency [6] | Potency [8]

CCN=c1cc2oc3cc(NCC)c(C)cc3c(-c3ccccc3C(=O)OCC)c-2cc1C
inactive: Potency [6]
active: Potency [1] 614 nM and 550 nM | Potency [2] 12.3 µM and 11 µM | Potency [3] 10.9 µM and 6.17 µM | Potency [10] 21.8 µM and 6.17 µM | Potency [7] 10.9 µM and 11 µM | Potency [8] 6.89 µM and 6.17 µM | Potency [9] 21.8 µM

CC(=O)O[C@@H]1C[C@@H]2CC[C@@]1(C)C2(C)C
inactive: max response [1] 0.199% | Potency [2] | Potency [3] | Potency [5] | Potency [10] | Potency [6] | Potency [7] | Potency [9]

Cc1oc(-c2ccccc2)nc1CCOc1ccc(C[C@H](Nc2ccccc2C(=O)c2ccccc2)C(=O)O)cc1
inactive: max response [1] 0.495% | Potency [2] | Potency [3] | Potency [4] | Potency [6] | Potency [8]

c1cc(OCC2CO2)cc(OCC2CO2)c1 (centres undefined)
active: Potency [1] 12.2 µM
inactive: Potency [2] | Potency [3] | Potency [6] | Potency [7]

CCN(CC)c1ccc(N)cc1
inactive: Potency [2] | Potency [3] | Potency [6] | Potency [8]
active: Potency [1] 17.8 µM | Potency [10] 50.3 µM
